Measurements: PubChem BioAssay
For some assays here: Potency and affinity values are given separately. Active and inactive are the calls of the source. Unless noted, no rule for the calls is given here.

Experiments:
[1] = antimalarial activity against Dd2 strain (AID 2302;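 active = growth inhibition above 50% at the single 2 µM test dose, taken to imply half-maximal potency below 2 µM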;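 also: 0% = DMSO untreated growth and 100% = chloroquine plus artemisinin killed control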); conditions: P. falciparum Dd2 in RBCs, LDH growth readout, 72 h; at 2 µM; stronger effect = higher value
[2] = human hepatoma cell viability loss – ATP luminescence, cytotoxicity control for P. falciparum antimalarial project, primary screen (AID 2303;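 active = inhibition above 50%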;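 also: 0% = DMSO wells and 100% = digitonin-killed cells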); conditions: HepG2 viability, 24-48 h, at 10 µM, stronger effect = higher value
[3] = target: L-lactate dehydrogenase (Plasmodium falciparum (isolate CDC / Honduras)) (UniProt Q27743); assay: PfLDH activity inhibition – cell lysate, 3D7 strain, counter-screen for P. falciparum growth inhibition project (AID 2304);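 also: 0% = vehicle and 100% = reference inhibitor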; conditions: P. falciparum 3D7 crude extract, LDH APAD/NBT absorbance; at 2 µM; stronger effect = higher value
[4] = inhibition of 3D7 malaria parasite growth – strain 3D7 (AID 2306);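 also: 0% = DMSO wells and 100% = chloroquine plus artemisinin control wells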; conditions: P. falciparum 3D7 erythrocytic growth, LDH absorbance, 72 h; at 2 µM; stronger effect = higher value
[5] = target: Calcium-dependent protein kinase 1 (Plasmodium falciparum (isolate 3D7)) (UniProt P62344); assay: PfCDPK1 kinase inhibitors, biochemical, TCAMS library (AID 1159585; cut-off not given, nearly all actives have IC50 up to about 0.98 µM;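 also: inhibitors leave more ATP so luminescence rises with inhibition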); conditions: recombinant PfCDPK1, Kinase-Glo ATP depletion luminescence
[6] = target: Plasmodium falciparum protein kinase 6 (PK6, PF3D7_1337100) (UniProt Q8IDW1); assay: PfPK6 kinase inhibitors, biochemical, TCAMS library (AID 1159586); conditions: recombinant PfPK6, Kinase-Glo ATP depletion luminescence
[7] = target: Protein kinase 7 (PK7), Plasmodium falciparum 3D7 (PF3D7_0213400) (UniProt Q7YTF7); assay: inhibition of Plasmodium PK7 catalytic activity – biochemical, TCAMS antimalarial set, Kinase-Glo luminescence (AID 1159587); conditions: recombinant PfPK7, Kinase-Glo ATP depletion luminescence
[8] = target: Calcium-dependent protein kinase 4 (Plasmodium falciparum (isolate 3D7)) (UniProt Q8IBS5); assay: PfCDPK4 kinase inhibitors, biochemical, TCAMS library (AID 1159588; cut-off not given, nearly all actives have IC50 up to about 0.91 µM); conditions: recombinant PfCDPK4, Kinase-Glo ATP depletion luminescence
Sequence of Calcium-dependent protein kinase 4 (Plasmodium falciparum (isolate 3D7)) (Q8IBS5 whole entry, looked up): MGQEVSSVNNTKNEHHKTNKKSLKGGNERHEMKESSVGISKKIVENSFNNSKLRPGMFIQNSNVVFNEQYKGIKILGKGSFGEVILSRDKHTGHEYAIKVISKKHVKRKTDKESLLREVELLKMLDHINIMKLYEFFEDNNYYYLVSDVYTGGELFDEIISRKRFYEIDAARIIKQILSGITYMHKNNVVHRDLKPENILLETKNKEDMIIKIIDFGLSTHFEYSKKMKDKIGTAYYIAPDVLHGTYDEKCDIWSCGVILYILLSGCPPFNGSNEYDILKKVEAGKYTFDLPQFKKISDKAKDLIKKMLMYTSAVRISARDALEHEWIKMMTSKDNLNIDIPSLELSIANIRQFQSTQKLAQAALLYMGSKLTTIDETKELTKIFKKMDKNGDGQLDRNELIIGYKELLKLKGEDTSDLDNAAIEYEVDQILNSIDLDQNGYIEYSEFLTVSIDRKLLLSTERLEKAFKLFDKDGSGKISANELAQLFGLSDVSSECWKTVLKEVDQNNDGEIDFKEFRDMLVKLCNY

Sequence of Plasmodium falciparum protein kinase 6 (PK6, PF3D7_1337100) (Q8IDW1 1-305): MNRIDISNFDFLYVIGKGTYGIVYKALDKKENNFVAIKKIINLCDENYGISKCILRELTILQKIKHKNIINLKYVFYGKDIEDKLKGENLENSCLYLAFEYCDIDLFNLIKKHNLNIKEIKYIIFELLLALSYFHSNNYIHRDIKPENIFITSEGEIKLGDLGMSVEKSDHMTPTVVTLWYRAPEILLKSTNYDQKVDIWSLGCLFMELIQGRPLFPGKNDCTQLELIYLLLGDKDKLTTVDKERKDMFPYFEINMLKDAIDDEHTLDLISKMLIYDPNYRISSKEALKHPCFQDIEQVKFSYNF
Sequence of L-lactate dehydrogenase (Plasmodium falciparum (isolate CDC / Honduras)) (Q27743 whole entry, looked up): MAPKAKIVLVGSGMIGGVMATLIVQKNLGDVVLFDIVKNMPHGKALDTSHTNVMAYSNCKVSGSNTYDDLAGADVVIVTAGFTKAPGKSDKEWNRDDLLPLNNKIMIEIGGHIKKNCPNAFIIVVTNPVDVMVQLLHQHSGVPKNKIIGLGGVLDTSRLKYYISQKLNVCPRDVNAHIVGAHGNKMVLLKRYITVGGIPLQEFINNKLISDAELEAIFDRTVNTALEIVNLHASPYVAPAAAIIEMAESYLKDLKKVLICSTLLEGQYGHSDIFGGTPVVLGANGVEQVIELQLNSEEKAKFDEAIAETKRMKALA
Sequence of Calcium-dependent protein kinase 1 (Plasmodium falciparum (isolate 3D7)) (P62344 whole entry, looked up): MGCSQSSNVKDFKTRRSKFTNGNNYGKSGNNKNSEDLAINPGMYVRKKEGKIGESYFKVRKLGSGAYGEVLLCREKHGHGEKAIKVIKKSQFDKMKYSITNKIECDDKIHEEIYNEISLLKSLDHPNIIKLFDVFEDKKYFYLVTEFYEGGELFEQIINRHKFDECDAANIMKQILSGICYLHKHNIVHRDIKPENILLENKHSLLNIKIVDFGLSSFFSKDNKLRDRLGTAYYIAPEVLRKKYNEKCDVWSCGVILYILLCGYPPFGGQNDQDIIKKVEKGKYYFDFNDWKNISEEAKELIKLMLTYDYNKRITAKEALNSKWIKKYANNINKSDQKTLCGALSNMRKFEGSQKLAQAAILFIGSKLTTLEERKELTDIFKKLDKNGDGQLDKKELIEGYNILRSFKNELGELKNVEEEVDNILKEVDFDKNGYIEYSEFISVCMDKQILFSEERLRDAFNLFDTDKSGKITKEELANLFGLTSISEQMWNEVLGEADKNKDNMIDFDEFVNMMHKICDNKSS
Sequence of Protein kinase 7 (PK7), Plasmodium falciparum 3D7 (PF3D7_0213400) (Q7YTF7 1-343): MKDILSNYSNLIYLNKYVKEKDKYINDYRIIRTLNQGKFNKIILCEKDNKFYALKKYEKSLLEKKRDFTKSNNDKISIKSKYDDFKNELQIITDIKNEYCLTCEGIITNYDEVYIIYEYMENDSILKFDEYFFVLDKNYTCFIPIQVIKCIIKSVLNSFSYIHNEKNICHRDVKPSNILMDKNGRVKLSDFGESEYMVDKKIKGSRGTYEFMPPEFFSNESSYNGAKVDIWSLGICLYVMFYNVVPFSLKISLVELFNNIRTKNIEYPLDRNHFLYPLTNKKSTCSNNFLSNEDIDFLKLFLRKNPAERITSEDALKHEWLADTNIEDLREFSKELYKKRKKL

COc1cc2c(cc1OC)C(C(=O)Nc1ccc(C(F)(F)F)cc1)C(c1cccs1)N(C)C2=O (stereo not given)
inactive: inhibition [2] 31% | inhibition [3] 2% | outcome [5] | outcome [6] | outcome [7] | outcome [8]
active: growth inhibition [1] 86% | growth inhibition [4] 99%

CCCNCc1ccc(-c2ccc(CN(CCOC)C(=O)COc3ccccc3Cl)cc2)nc1
inactive: growth inhibition [1] 29% | inhibition [2] -1% | inhibition [3] -2% | outcome [5] | outcome [6] | outcome [7] | outcome [8]
active: growth inhibition [4] 96%

CCOC(=O)c1ccc(NC(=O)NCCCC2CCCN(CCCCCNC(=O)/C=C/c3ccc(Cl)c(Cl)c3)C2)cc1 (stereo not given)
inactive: growth inhibition [1] 30% | inhibition [2] 14% | inhibition [3] -2% | outcome [5] | outcome [6] | outcome [7] | outcome [8]
active: growth inhibition [4] 96%

COc1ccccc1CCN(C)CCN1CCC(NC(=O)c2ccc(-c3ccc(C(F)(F)F)cc3)cc2)CC1
active: growth inhibition [4] 92%
inactive: growth inhibition [1] 15% | inhibition [2] 46% | inhibition [3] -2% | outcome [5] | outcome [6] | outcome [7] | outcome [8]

Cc1cc(N[C@@H](Cc2ccccc2)C(=O)NCc2cccc(F)c2)nc(NCCOc2ccccc2)n1
inactive: growth inhibition [1] 7% | inhibition [2] 0% | inhibition [3] -3% | outcome [5] | outcome [6] | outcome [7] | outcome [8]
active: growth inhibition [4] 97%

O=S(=O)(Nc1ccc2nccc(N3CCNCC3)c2c1)c1ccc2c(Cl)cccc2c1
inactive: growth inhibition [1] 2% | inhibition [2] 11% | inhibition [3] -2% | outcome [5] | outcome [6] | outcome [7] | outcome [8]
active: growth inhibition [4] 100%

Cc1cccc2[nH]c(-c3ccc(-c4cccc(NCc5cn6cccnc6n5)c4)cc3)nc12
inactive: inhibition [2] 9% | inhibition [3] -3% | outcome [5] | outcome [6] | outcome [7] | outcome [8]
active: growth inhibition [1] 63% | growth inhibition [4] 94%

CCNC[C@H]1CCCN1CCOc1ccc(-n2cnc3cc(-c4ccc(Cl)cc4)sc3c2=O)cc1OC
inactive: growth inhibition [1] 39% | inhibition [3] -11% | outcome [5] | outcome [6] | outcome [7] | outcome [8]
active: inhibition [2] 53% | growth inhibition [4] 97%

O=C(/C=C/c1ccc(Cl)c(Cl)c1)NCCCCCN1CCC(NC(=O)Nc2ccc([N+](=O)[O-])cc2)CC1
active: growth inhibition [4] 102%
inactive: growth inhibition [1] 2% | inhibition [2] 20% | inhibition [3] 2% | outcome [5] | outcome [6] | outcome [7] | outcome [8]

COc1cc2nc(NCC3CCCO3)n3nc(-c4ccccc4)nc3c2cc1OC (stereo not given)
inactive: inhibition [2] -9% | inhibition [3] -7% | outcome [5] | outcome [6] | outcome [7] | outcome [8]
active: growth inhibition [1] 97% | growth inhibition [4] 92%

Cc1cc(N2CCCC2)nc(Nc2ccc(NC(=O)C(C)C)cc2)n1
active: growth inhibition [4] 97%
inactive: growth inhibition [1] 36% | inhibition [2] 40% | inhibition [3] 2% | outcome [5] | outcome [6] | outcome [7] | outcome [8]

O=C1CC(C(=O)Nc2cccc(-c3cccc(-c4nc5ccccc5[nH]4)c3)c2)c2ccccc2N1 (stereo not given)
inactive: growth inhibition [1] 32% | inhibition [2] 0% | inhibition [3] 1% | outcome [5] | outcome [6] | outcome [7] | outcome [8]
active: growth inhibition [4] 84%

O=C(Nc1ccc2c(c1)CCCN2S(=O)(=O)c1cccs1)c1cc([N+](=O)[O-])ccc1Cl
active: growth inhibition [1] 95% | growth inhibition [4] 93%
inactive: inhibition [2] 29% | inhibition [3] 3% | outcome [5] | outcome [6] | outcome [7] | outcome [8]

COc1cccc(OC)c1CN1CCC(N(C)CCCCCCCCCN2CCC(OC(=O)Nc3ccccc3-c3ccccc3)CC2)CC1
active: growth inhibition [1] 98% | inhibition [2] 100% | growth inhibition [4] 98%
inactive: inhibition [3] -1% | outcome [5] | outcome [6] | outcome [7] | outcome [8]

Cn1cncc1C(=O)Nc1ccc(-c2cccc(-c3nc4ccc(C(F)(F)F)cc4[nH]3)c2)cc1
inactive: growth inhibition [1] 3% | inhibition [2] 34% | inhibition [3] 4% | outcome [5] | outcome [6] | outcome [7] | outcome [8]
active: growth inhibition [4] 100%

COc1ccc(CN(C)CCOc2ccc(NC(=O)c3cccc4c(=O)cc(-c5ccccc5)[nH]c34)cc2)cc1OC
inactive: growth inhibition [1] 44% | inhibition [2] 13% | inhibition [3] -3% | outcome [5] | outcome [6] | outcome [7] | outcome [8]
active: growth inhibition [4] 98%

COc1cc(CC2c3cc(O)c(Cl)cc3CCN2C)c(OC)cc1C (stereo not given)
inactive: inhibition [2] 10% | inhibition [3] 0% | outcome [5] | outcome [6] | outcome [7] | outcome [8]
active: growth inhibition [1] 88% | growth inhibition [4] 99%

O=C(Nc1cccc(-c2cccc(CN3CCCC3)c2)c1)c1cccc(Cl)c1
active: growth inhibition [4] 89%
inactive: growth inhibition [1] 30% | inhibition [2] 44% | inhibition [3] -2% | outcome [5] | outcome [6] | outcome [7] | outcome [8]

O=C(Nc1cc(F)c(F)c(-c2cccnc2)c1)N1CCc2cc(Cl)c(Cl)cc21
inactive: growth inhibition [1] 9% | inhibition [2] 0% | inhibition [3] 5% | outcome [5] | outcome [6] | outcome [7] | outcome [8]
active: growth inhibition [4] 94%

O=C(C=Cc1cccs1)Nc1ccc(-c2nc3ccccc3[nH]2)cc1
inactive: growth inhibition [1] 3% | inhibition [2] -4% | inhibition [3] 4% | outcome [5] | outcome [6] | outcome [7] | outcome [8]
active: growth inhibition [4] 83%

CN1CCN(CCCN(Cc2cccc(-c3ccc(CNCc4ccc5c(c4)OCO5)cc3)c2)C(=O)Nc2ccccc2)CC1
active: growth inhibition [1] 69% | growth inhibition [4] 98%
inactive: inhibition [2] 39% | inhibition [3] 4% | outcome [5] | outcome [6] | outcome [7] | outcome [8]

COc1ccc2[nH]c(C(=O)Nc3cccc(-c4ccc(CN(C)C)cc4)c3)cc2c1
active: growth inhibition [4] 100%
inactive: growth inhibition [1] 34% | inhibition [2] 23% | inhibition [3] 3% | outcome [5] | outcome [6] | outcome [7] | outcome [8]

Cc1cccc2[nH]c(-c3cccc(-c4ccc(NC(=O)c5ccncc5)cc4)c3)nc12
inactive: inhibition [2] 34% | inhibition [3] -5% | outcome [5] | outcome [6] | outcome [7] | outcome [8]
active: growth inhibition [1] 74% | growth inhibition [4] 98%

CN1CCN(CCCN(Cc2csc(-c3ccc(CNCc4ccccc4)cc3)n2)S(=O)(=O)c2cccc3cccnc23)CC1
active: growth inhibition [4] 89%
inactive: growth inhibition [1] 32% | inhibition [2] 5% | inhibition [3] 1% | outcome [5] | outcome [6] | outcome [7] | outcome [8]

c1cc(CN2CCN(CCN3CCOCC3)CC2)cc(-c2ccc(-c3nc4ccccc4[nH]3)cc2)c1
active: growth inhibition [1] 100% | growth inhibition [4] 100%
inactive: inhibition [2] 23% | inhibition [3] -8% | outcome [5] | outcome [6] | outcome [7] | outcome [8]

CCCCNCc1ccc(-c2nc(CN(C(=O)Nc3cc([N+](=O)[O-])ccc3F)C3Cc4ccccc4C3)cs2)cc1
inactive: growth inhibition [1] 13% | inhibition [2] 15% | inhibition [3] -2% | outcome [5] | outcome [6] | outcome [7] | outcome [8]
active: growth inhibition [4] 87%

COc1ccc(OCCn2cc(C(=O)c3ccco3)c3ccccc32)cc1
active: growth inhibition [1] 61% | growth inhibition [4] 98%
inactive: inhibition [2] 17% | inhibition [3] -1% | outcome [5] | outcome [6] | outcome [7] | outcome [8]

COc1ccc(Nc2nccc(NCC(O)c3cccc(C(F)(F)F)c3)n2)cc1 (stereo not given)
inactive: growth inhibition [1] 33% | inhibition [2] 22% | inhibition [3] -2% | outcome [5] | outcome [6] | outcome [7] | outcome [8]
active: growth inhibition [4] 98%

CCCCCCCc1[nH]c2ccccc2c(=O)c1C
inactive: inhibition [2] 48% | inhibition [3] 2% | outcome [5] | outcome [6] | outcome [7] | outcome [8]
active: growth inhibition [1] 96% | growth inhibition [4] 97%

CCCc1cc(C(=O)N[C@@H](Cc2ccccc2)[C@H](O)CNC2CCOCC2)c(F)c(N2CCCCS2(=O)=O)c1
inactive: inhibition [2] -6% | inhibition [3] -3% | outcome [5] | outcome [6] | outcome [7] | outcome [8]
active: growth inhibition [1] 97% | growth inhibition [4] 97%

CNc1nc(Nc2ccccc2C)nc2ccccc12
inactive: inhibition [2] 17% | inhibition [3] -1% | outcome [5] | outcome [6] | outcome [7] | outcome [8]
active: growth inhibition [1] 81% | growth inhibition [4] 101%

Cc1cc(NCCc2ccccc2)nc(/N=C(\N)Nc2cccc(Cl)c2)n1
active: growth inhibition [1] 100% | growth inhibition [4] 101%
inactive: inhibition [2] 24% | inhibition [3] 4% | outcome [5] | outcome [6] | outcome [7] | outcome [8]

CS(=O)(=O)c1ccc(CCNCc2ccc(-c3ccc(CN(C(=O)C4CC(=O)c5ccccc54)C4CCN(Cc5ccccc5)CC4)cc3)nc2)cc1 (stereo not given)
inactive: growth inhibition [1] 49% | inhibition [2] 9% | inhibition [3] 9% | outcome [5] | outcome [6] | outcome [7] | outcome [8]
active: growth inhibition [4] 100%

CC(C)(NCc1ccc(OC(F)(F)F)cc1)c1nc(-c2ccc(Cl)c(O)c2)c(-c2ccncc2)[nH]1
active: inhibition [2] 65% | growth inhibition [4] 94%
inactive: growth inhibition [1] 32% | inhibition [3] -8% | outcome [5] | outcome [6] | outcome [7] | outcome [8]

C=CCOC(=O)N1CCC(CNCc2ccc(-c3cccc(-c4nc5ccccc5[nH]4)c3)cc2)C1 (stereo not given)
inactive: inhibition [2] 39% | inhibition [3] 2% | outcome [5] | outcome [6] | outcome [7] | outcome [8]
active: growth inhibition [1] 50% | growth inhibition [4] 100%

Cc1ccc(NS(=O)(=O)c2ccc(-c3ccccc3)cc2)c(Cn2cnc(N3CCCNCC3)cc2=O)c1
active: growth inhibition [4] 87%
inactive: growth inhibition [1] 33% | inhibition [2] 10% | inhibition [3] 4% | outcome [5] | outcome [6] | outcome [7] | outcome [8]

COCCN1CCC(CNCC(C)(C)c2nc(-c3ccc(Cl)c(O)c3)c(-c3ccncc3)[nH]2)CC1
active: growth inhibition [4] 102%
inactive: growth inhibition [1] 2% | inhibition [2] -15% | inhibition [3] -1% | outcome [5] | outcome [6] | outcome [7] | outcome [8]

O=S(=O)(NCCN1CCCC1)c1ccc(-c2ccc(CNCc3ccsc3)cc2)s1
active: growth inhibition [4] 99%
inactive: growth inhibition [1] 40% | inhibition [2] 31% | inhibition [3] 7% | outcome [5] | outcome [6] | outcome [7] | outcome [8]

Fc1ccc(C=NNc2nc3ccccc3[nH]2)cc1
inactive: inhibition [2] -7% | inhibition [3] -2% | outcome [5] | outcome [6] | outcome [7] | outcome [8]
active: growth inhibition [1] 58% | growth inhibition [4] 98%

CN(C)CCOc1cc(NC(=O)Nc2ccc(-c3ccccc3)cc2)ccc1I
active: growth inhibition [4] 101%
inactive: growth inhibition [1] 45% | inhibition [2] 9% | inhibition [3] -3% | outcome [5] | outcome [6] | outcome [7] | outcome [8]
